# Compound activity (PubChem BioAssay)
# PPARg SRC-1 ag = promotes SRC-1 coactivator recruitment by human PPARgamma. 200,000 tested, 0.41% active. P37231. PPARgamma-SRC-1 coactivator recruitment biochemical assay. activation, % at 8 µM; in the data active = activation above about 19%;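 also: 0% = DMSO and 100% = reference agonist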
# Target sequence (P37231 whole entry, looked up): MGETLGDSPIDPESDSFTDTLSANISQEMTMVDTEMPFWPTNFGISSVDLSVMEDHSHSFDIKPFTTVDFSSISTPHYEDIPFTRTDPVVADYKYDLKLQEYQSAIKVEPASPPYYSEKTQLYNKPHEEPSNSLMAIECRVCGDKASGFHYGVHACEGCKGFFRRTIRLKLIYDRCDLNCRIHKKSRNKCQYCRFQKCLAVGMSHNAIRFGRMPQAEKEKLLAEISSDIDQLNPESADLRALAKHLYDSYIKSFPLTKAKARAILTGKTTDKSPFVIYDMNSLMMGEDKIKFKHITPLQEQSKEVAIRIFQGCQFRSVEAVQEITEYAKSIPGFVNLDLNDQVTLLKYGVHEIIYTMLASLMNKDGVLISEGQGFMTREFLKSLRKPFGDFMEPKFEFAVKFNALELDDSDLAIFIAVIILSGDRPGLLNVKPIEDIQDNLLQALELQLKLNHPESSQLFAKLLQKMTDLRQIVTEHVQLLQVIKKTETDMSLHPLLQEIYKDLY
# TR-FRET SRC-2 ct = counter-screen for PPARgamma SRC-2 recruitment agonists: TR-FRET artefact. active compounds read high. TR-FRET ratio at 8 µM. 200,000 tested, 0.4% active
# PPARg SRC-3 ag = agonists of human PPARgamma SRC-3 coactivator recruitment; biochemical PPARgamma/SRC-3 coactivator recruitment assay; activation, % at 8 µM; 200,000 tested, 0.26% active; in the data active = activation above about 23%;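 also: 0% = DMSO and 100% = reference agonist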
# SRC3 TRFRET art = counter-screen for PPARgamma SRC-3 recruitment agonists: TR-FRET artefact | PPARgamma/SRC-3 format; active compounds read high | TR-FRET ratio at 8 µM | 99,000 tested, 0.39% active | AID 1048
# PPARg SRC-2 ag = promotes SRC-2 coactivator recruitment by human PPARgamma; PPARgamma LBD-SRC-2 recruitment, biochemical; 200,000 tested, 0.34% active; activation, % at 8 µM; AID 1032; P37231; in the data active = activation above about 22%;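 also: 0% = vehicle and 100% = reference agonist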
# SRC1 TRFRET art = counter-screen for PPARgamma SRC-1 recruitment agonists: TR-FRET artefact | TR-FRET detection artefact counter-screen, emission ratio; active compounds read high | 99,000 tested, 0.34% active | TR-FRET ratio at 8 µM; in the data active = TR-FRET ratio above about 2300
# Starred values were filed as active, the others as inactive; . = not tested or not shown. This is a sample that favours compounds with a hit; in the whole collection about 0.84% have one here. Rule as the data show it, unless noted: active = TR-FRET ratio above about 2000; inactive = the rest.
SMILES,PPARg SRC-1 ag,TR-FRET SRC-2 ct,PPARg SRC-3 ag,SRC3 TRFRET art,PPARg SRC-2 ag,SRC1 TRFRET art
Cc1ccc(OCCn2cc(C(=S)N3CCCC3)c3ccccc32)cc1C,16,2180*,9,.,2,.
CSc1ccccc1NC(=O)Cn1c(-c2cscn2)nc2ccccc21,24*,1477,3,.,1,.
COc1ccc2c(C)cc(SCC(=O)c3ccc4c(c3)OCO4)nc2c1,13,3035*,15,.,-3,.
COc1ccc(NC(=O)CN(C)CC(=O)Nc2ccc(Cl)cc2F)cc1,2,1500,-4,1500,-9,1761
CCn1c(SCC(=O)O)nnc1C1CCCCC1,2,1346,29*,.,4,.
O=C(Nc1cccc(F)c1)c1ccc2c(c1)OCO2,-4,1477,6,.,2,.
CCN(C(=O)Cn1cnc2cc([N+](=O)[O-])ccc2c1=O)C1CCS(=O)(=O)C1 (stereo unspecified),2,1664,-2,1456,-4,1934
O=[N+]([O-])c1ccc(O)c(-c2nc(-c3ccccc3)c(-c3cccs3)[nH]2)c1,-1,1532,22,.,14,.
COc1ccc([N+](=O)[O-])cc1NC(=S)NC(NC(=O)C(c1ccccc1)c1ccccc1)C(Cl)(Cl)Cl (stereo unspecified),3,2107*,4,.,7,.
OCC1(Cc2ccc(Cl)cc2)CCN(Cc2ccc3nsnc3c2)CC1,18,1895,14,2045,20,2393*
CCc1c(C)nc2c(Br)cccc2c1SCCC#N,11,1953,12,2026,19,2367*
CNC(=S)N1N=C(c2ccc(C)cc2)CC1c1ccc(Br)cc1 (stereo unspecified),4,2002*,2,.,6,.
CCc1nc2ccc(C(=O)Nc3cccc(C(C)=O)c3)cc2nc1CC,-2,1617,-4,1517,-7,1697
Cc1ccc(N(Cc2ccc(C(=O)NN=C3CCN(C)CC3)cc2)S(C)(=O)=O)cc1C,0,1616,3,1551,-1,1587
COc1ccc(CS(=O)c2nc(C)cc(C)c2S(C)(=O)=O)cc1 (stereo unspecified),6,1743,5,1731,1,1767
COc1ccc(CC(=O)NCc2nnc(SCC(=O)Nc3cccc(F)c3)n2C)cc1,3,1397,-2,1574,38*,1764
COc1cc(-c2nc3ccccn3c2/N=C/c2ccc(F)cc2)ccc1O,10,1636,3,1737,1,2014
CCOc1ccccc1NC(=O)CN1C(=O)C(=O)N(Cc2ccco2)C1=O,6,1423,4,1545,-5,1724
CC(C)N=C(NS(=O)(=O)NC(=O)c1ccccc1)c1ccccc1,1,1601,-2,1651,8,1733
O=[N+]([O-])c1ccc(-c2ccc(C=Nc3cccc4ccccc34)o2)cc1,0,1585,7,.,-3,.
COc1ccc(C2=NN(C(=O)CSc3nc4ccccc4s3)C(c3ccc(F)cc3)C2)cc1 (stereo unspecified),-8,1326,-4,1435,8,1833
Cc1c(Br)c([N+](=O)[O-])nn1CC(=O)N(C)Cc1ccccc1,-9,1611,-4,1427,-2,1555
O=C(CN1CCCC(O)C1)N1c2ccccc2Sc2ccc(C(F)(F)F)cc21 (stereo unspecified),10,1597,8,.,3,.
COC(=O)Cn1c(=NC(=O)c2cc(-c3cccs3)nc3ccccc23)sc2cc(S(N)(=O)=O)ccc21,4,1499,3,1741,5,1658
CC(NCc1ccc(F)cc1)C(=O)Nc1cc(S(=O)(=O)N2CCCCC2)ccc1Cl (stereo unspecified),12,1704,4,1608,7,1755
SMILES,PPARg SRC-1 ag,TR-FRET SRC-2 ct,PPARg SRC-3 ag,SRC3 TRFRET art,PPARg SRC-2 ag,SRC1 TRFRET art
COc1ccc(Nc2nc(-c3ccccc3)c(C(=O)Nc3cccnc3)s2)cc1,17,1853,19,2178*,16,2466*
Cc1ccc(NC(=O)COC(=O)c2ccc([N+](=O)[O-])o2)cc1S(=O)(=O)N1CCCCCC1,6,1543,7,1743,2,2038
CCOC(=O)c1ccc(NC(=O)CCc2nc(-c3ccc(Cl)cc3)no2)cc1,2,1790,-12,.,1,.
Cc1ccsc1/C=N/Nc1nc2ccccc2[nH]1,13,1670,8,1746,17,2515*
Cc1ccccc1NC(=O)c1c(C)nc(SCC(=O)OCc2ccccc2)c(C#N)c1-c1ccc(F)cc1,1,1588,-5,1628,-2,1564
O=C(Cc1ccc(S(=O)(=O)N2CCCCC2)s1)Nc1cccc2ccccc12,-2,1477,2,1582,3,1756
CCN(CC)C(=O)CSc1nc2ncccc2[nH]1,6,1315,32*,.,10,.
Cc1ccc(C)c(S(=O)(=O)N2CCN(CC(=O)Nc3sccc3C#N)CC2)c1,5,1734,8,2054*,2,1942
COc1cccc(C(=O)Nc2ccc(-c3nc4ccccc4o3)c(O)c2)c1,3,2264*,-5,.,9,.
O=C(O)c1ccccc1NS(=O)(=O)c1ccccc1C(F)(F)F,2,1535,3,.,1,.
O=C(Nc1ccc2oc(-c3ccc4ccccc4c3)nc2c1)c1ccc2c(c1)OCCO2,27*,1469,7,.,7,.
Cc1ccc(CNC(=S)NCc2ccncc2)cc1,-1,1651,7,1715,8,1950
CCOC(=O)c1c(NC(=O)CSc2c[nH]c3ccccc23)sc2c1CCCC2,-5,1640,1,4458*,-14,1766
CCOC(=O)C1CCN(CCC(=O)Nc2ccc(C)c(C)c2)CC1,22*,1537,3,1352,-3,2091
O=c1c2c(-c3cccs3)csc2ncn1-c1ccc(Br)cc1,4,1896,4,.,17,.
Cc1cc2cc(CNC(=S)Nc3ccc(OC(F)F)cc3)ccc2n1C,11,2063*,5,2435*,11,2282
CC(=O)Nc1c(O)nc(SCC(=O)Nc2ccc(C(C)=O)cc2)[nH]c1=O,5,1727,26*,.,8,.
CCN1C(=O)/C(=C/C=C2/SCCN2C)SC1=S,9,1470,1,.,-2,.
CCN(CC)CCN(Cc1cc2cc3c(cc2[nH]c1=O)OCCO3)C(=O)NC1CCCCC1,19*,1649,3,.,-2,.
Nc1ccccc1C(=O)N1CCCC1,8,1539,3,1611,3,1848
Oc1c(Br)cc(Br)cc1C=NCc1ccc(F)cc1,21*,1663,3,1714,7,2042
Cc1nnc(NC(=O)c2cccc(S(=O)(=O)N3CCc4ccccc43)c2)s1,8,1519,11,.,9,.
CCOC(=O)C1CCC(CNCc2ccccc2C)CC1 (stereo unspecified),6,1589,2,1592,5,1662
Cn1cc(CNC(=O)CC2C(=O)NCCN2CC(C)(C)C)cn1 (stereo unspecified),6,1586,-2,1557,1,1535
C/C(=N\OCC(=O)Nc1ccccc1Br)c1cccs1,0,1611,-1,1625,3,1778
